Records with an inconclusive call do not appear. Active and inactive are the calls of the source. How the source made its calls: active means hit-call score of the fitted dose curve at least 0.9, where 1 is the maximum; inconclusive means response in the unintended direction; inactive means score below 0.9.
Assay: ATG_XTT_Cytotoxicity: Cytotoxicity Assessment in the Attagene TRANS-FACTORIAL HepG2 Assay (AID 2283584);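 on AC50: cells exposed to compound for 24 h before reading; active means loss of viability signal versus DMSO baseline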
Method in brief: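 Viability endpoint from XTT after 24 h chemical exposure of reporter-transfected human HepG2 liver cells; signal loss fitted relative to DMSO negative control.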

SMILES	outcome	AC50
CCCCCC(C)OC(=O)COc1ccc(Cl)c2cccnc12 (configuration not stated)	inactive	
CC(C)c1c(C(=O)Nc2ccccc2)c(-c2ccccc2)c(-c2ccc(F)cc2)n1CC[C@@H](O)C[C@@H](O)CC(=O)O	inactive	
CCCCCCCCCCCCCCCC(=O)OC	inactive	
Nc1ccn([C@@H]2O[C@H](CO)[C@@H](O)C2O)c(=O)n1 (some centres not stated)	inactive	
Nc1cc(Cl)c(-c2cc(Cl)c(N)cc2Cl)cc1Cl	inactive	
C=CC(=C)CC/C=C(\C)CCC=C(C)C	inactive	
Cc1ccc(C)c(S(=O)(=O)O)c1	inactive	
CCCCCCCCC(C)=O	inactive	
Cc1ccc(N=Nc2c(O)ccc3ccccc23)c(C)c1	inactive	
CC1CNCC(C)O1 (configuration not stated)	inactive	
Cn1sccc1=O	inactive	
C[C@]12CC[C@@H]3c4ccc(O)cc4CC[C@H]3[C@@H]1CC[C@@H]2OC(=O)CCC1CCCC1	inactive	
O=C(O)C(=O)O	inactive	
O=C(NCc1ncc(C(F)(F)F)cc1Cl)c1c(Cl)cccc1Cl	inactive	
Cc1ccccc1OCC(=O)O	inactive	
C[C@]12CC[C@@H]3c4ccc(O)cc4CC[C@H]3[C@@H]1C[C@@H](O)[C@@H]2O	inactive	
O=C1Cc2ccccc2N1c1c(Cl)cccc1Cl	inactive	
CC(C)(c1ccc(Oc2ccc(N)cc2)cc1)c1ccc(Oc2ccc(N)cc2)cc1		48.6 µM (active)
CCCCCCCCCCCCCCCCCC[N+](C)(C)Cc1ccccc1		29 µM (active)

SMILES	outcome	AC50
O=S(=O)(c1ccc(OCc2ccccc2)cc1)c1ccccc1O	inactive	
CC1CCC(CO)CC1 (configuration not stated)	inactive	
NNc1nc(-c2ccc([N+](=O)[O-])cc2)cs1	inactive	
CCCCCCCCCCCC		89.9 µM (active)
Cc1cc(=O)oc2cc(O)ccc12	inactive	
COc1ccccc1NC(=O)c1cc2ccccc2cc1O	inactive	
COC1=CC(=O)C[C@@H](C)[C@]12Oc1c(Cl)c(OC)cc(OC)c1C2=O	inactive	
NCCN	inactive	
c1cc[nH]c1	inactive	
CCOC=O	inactive	
O=C(O)CN(CCCN(CC(=O)O)CC(=O)O)CC(=O)O	inactive	
CCc1cccc(CC)c1NC(=O)C(=O)O	inactive	
Cc1ccc(C(=O)c2ccccc2)cc1	inactive	
CCCCCc1ccc(O)cc1	inactive	
O=C(NO)c1ccccc1	inactive	
COc1ccc(C#N)cc1	inactive	
CC(O)COc1ccccc1 (configuration not stated)	inactive	
CCC(C)c1nccnc1OC (configuration not stated)	inactive	
O=C1C=CC(=O)N1c1cccc(N2C(=O)C=CC2=O)c1	inactive	

Assay: TOX21_p53_BLA_p2_viability: Viability Assessment in the Tox21 HCT-116 p53 Agonism Beta-lactamase Assay, Phase 2 (AID 2283591);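 further: compound exposure lasted 16 h at 37 °C; actives lower the ATP signal meaning cytotoxicity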
Method in brief: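 HCT116 p53-bla cells, 4000/well, dosed after 5 h plating (217-fold dilution of DMSO stocks) and incubated 16 h at 37C. Viability taken as cellular ATP by CellTiter-Glo luminescence after 30 min RT; signal loss marks cytotoxicity.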

SMILES	outcome
CCCCCC(C)OC(=O)COc1ccc(Cl)c2cccnc12 (configuration not stated)	inactive
CCCCCCCCCCCCCCCC(=O)OC	inactive
Cc1ccc(C)c(S(=O)(=O)O)c1	inactive
CC(O)COc1ccccc1 (configuration not stated)	inactive

Reference: PubChem BioAssay (EPA / NIEHS)
